The list is not random: actives were taken first. Their share in the collection is about 3.5%.
Pf apPOL inh: Pf-apPOL DNA polymerase inhibition. Recombinant Pf-apPOL, molecular beacon fluorescence, 1.5 h. inhibition, % at 10 µM. hit rate 0.25% among 210,000. AID 1794808
mHTT-CaM PPI inh: inhibitors of human mutant huntingtin-calmodulin interaction | AlphaScreen His-mHTT/GST-CaM binding, luminescence | hit rate 3.6% among 190,000 | inhibition, % at 15 µM | P42858 | AID 1671202
Numbers stand for hits; – = inactive; · = no result given; ! = not confirmed by another sample. No stated cut-off is given here; in the data, active means inhibition above about 50%; inactive means the rest.

SMILES | Pf apPOL inh | mHTT-CaM PPI inh
CCc1ccccc1N(CC(=O)Nc1ccccc1C(=O)NC(C)C)S(C)(=O)=O | – | –
NS(=O)(=O)c1ccc2c(c1)C1C=CCC1C(c1ccc(Br)cc1)N2 (stereo not given) | – | 84
Cc1ccc2[nH]c(O)c(C(=O)C(=O)Nc3ccc(F)cc3)c2c1 | – | –
Cc1nc(-c2cccnc2)nc2c1CCC(=O)N2CC1CCCCC1 | – | –
CCCCC[C@H](C)N1C[C@H](COCc2ccccc2)Oc2cc(N3CCC[C@@H]3CO)ccc2S1(=O)=O | – | –
Cc1ccc(C)c(NC(=O)N2CCn3cccc3C2C)c1 (stereo not given) | – | –
CC1=C(C#N)C(=O)N(CCCO)C(=O)/C1=C\c1ccc(-c2cc(C)c(C)cc2[N+](=O)[O-])o1 | – | 79.0
Cn1cc2c(c1-c1ccccc1)c(=O)n(C)c(=O)n2C | – | –
Cc1cc(NC(=O)Cc2csc(NC(=O)c3ncccn3)n2)no1 | – | 99.9
COc1ccc(NC(NC(=O)c2cc([N+](=O)[O-])cc([N+](=O)[O-])c2)C(Cl)(Cl)Cl)cc1 (stereo not given) | – | 69.0
CCCOc1ccc(-c2nn(-c3ccccc3)cc2C=NC2CCS(=O)(=O)C2)cc1 (stereo not given) | – | –
CC1=CC(=O)C(C(C)C)=C/C1=N\OC(=O)c1ccc(C)cc1 | – | –
Cc1ccc(C(=O)N2CCCC(c3nc(-c4cnccn4)n[nH]3)C2)s1 (stereo not given) | – | –
CN(C)C=C1Cc2ccccc2C1=O | – | ·
N#C/C(=C\c1cccc(Br)c1)c1nn(CCO)c(N)c1C#N | – | –
CC1CCC(C(C)C)C(OCC(O)CN(C(C)C)C(C)C)C1 (stereo not given) | – | –
Cc1cc(C)c(S(=O)(=O)N=C2C=CC(=O)c3ccccc32)cc1C | – | 98.0
Cc1ccccc1NS(=O)(=O)Cc1ccccc1 | – | –
C[C@@]12CCC=C[C@H]1[C@H](c1ccc3ccccc3c1)N(Cc1ccccc1)C2=O | – | 82.1
Cc1oc2ccn(Cc3ccc(F)cc3)c(=O)c2c1C(=O)N1CCN(C(C)C)CC1 | – | –
CCN(CC)c1ccc(C=NCCc2ccccc2)c(O)c1 | – | 80
Cc1sc2ncnc(SCC(N)=O)c2c1C | – | –
Cc1cc(=O)[nH]c(NN=Cc2ccncc2)n1 | – | ·
O=C(/C=C/c1ccccc1)O/N=C1\CCCc2oc3c(c21)CCCC3 | – | –
CC(C)c1ccc(NCCC(=O)c2ccc([N+](=O)[O-])cc2)cc1 | – | 56
SMILES | Pf apPOL inh | mHTT-CaM PPI inh
COc1ccc(C(=O)N2N=C(c3cccc(Br)c3)CC2(O)C(F)(F)F)cc1 (stereo not given) | – | 50.0
O=[N+]([O-])c1ccc(O)c(C=Nc2nc3c(O)cccc3s2)c1 | – | –
CCCCN(C)C(=O)CN1CCN(C(=O)Nc2ccc(F)cc2)CC1=O | – | –
Cc1ccc(N(C(=O)c2ccccc2)C2C=CS(=O)(=O)C2)cc1 (stereo not given) | – | –
CCN(CC)c1ccc2cc(C(N)=O)c(=Nc3ccc(C)cc3)oc2c1 | – | –
O=C1N=C(N2CCCC2)S/C1=C/C=C/c1ccccc1 | – | 76.0
Cn1c2c(c(=O)n(C)c1=O)C(c1cccc([N+](=O)[O-])c1)C1=C(CC(C)(C)CC1=O)N2 (stereo not given) | – | –
CN1CCN(c2cc(OCCNC(=O)Nc3ccc(OC(F)(F)F)cc3)ncn2)CC1 | – | –
Cn1cccc1CN1CCC(C(O)c2ccccn2)CC1 (stereo not given) | – | –
O=[N+]([O-])c1ccc(CSc2ncnc3c2nnn3Cc2ccccc2Cl)cc1 | – | ·
Cc1ccc([N+](=O)[O-])cc1NC(=O)c1cccc(C(=O)Nc2cc([N+](=O)[O-])ccc2C)n1 | 66.9 | –
CCOC(=O)Oc1ccc2c(c1)C(C)=CC(C)(C)N2 | – | –
Cc1ccc(NC(=O)COc2ccccc2)c(C)c1 | – | –
CCC(Sc1nnc2c(n1)[nH]c1ccccc12)C(=O)Nc1cccc(C(C)=O)c1 (stereo not given) | – | 65!
CC1=C(C(=O)Nc2cccnc2)C(c2cccc(OCc3ccccc3)c2)n2nnnc2N1 (stereo not given) | – | –
O=C(Cn1nnc2ccccc21)c1ccc([N+](=O)[O-])cc1 | – | –
COc1ccccc1CCC(=O)N1CCc2c(nc3cc(-c4ccccc4)[nH]n3c2=O)C1 | – | 59.4
COc1ccc(-c2csc(/C(C#N)=C/c3ccc(O)c(O)c3)n2)cc1OC | – | 81
COc1ccc(CN(CCC(c2ccc3c(c2)OCO3)c2ccccc2OC)C(C)=O)cc1 (stereo not given) | – | 53
CSc1cccc2sc(N(CC3CCCO3)C(=O)c3ccc4c(c3)OCCO4)nc12 (stereo not given) | – | –
O=C(CSc1nccn1-c1ccc([N+](=O)[O-])cc1)Nc1cc(C(F)(F)F)ccc1Cl | – | 51
COc1cc(-c2ccc(O)cc2)cc(=O)c2c(C)oc(C)c12 | – | –
Fc1ccc(CN2CCc3nc(N4CCN(c5ccc(F)cc5)CC4)ncc3C2)cc1 | – | –
COc1ccc2nc(Cl)c(C3CC(c4ccc(Cl)cc4)=NN3C(C)=O)cc2c1 (stereo not given) | – | –
COc1ccc(CN2CCCC(N3CCCC3)C2=O)cc1F (stereo not given) | – | –
SMILES | Pf apPOL inh | mHTT-CaM PPI inh
O=C(NCCc1cccc(Cl)c1)c1ccco1 | – | –
COc1cc(-c2nc3ccccc3[nH]2)c([N+](=O)[O-])cc1OC | – | –
O=c1c(Cc2ccc([N+](=O)[O-])cc2)c(-c2ccccc2)sc2ccccc12 | – | ·
COc1cc(Cl)c(C)cc1NC(=O)C1c2ccccc2C(=O)N2CCc3ccccc3C12 (stereo not given) | – | 54
CCSc1nc2c(c(C3CC=CCC3)c1C#N)CCC2 (stereo not given) | – | –
O=C(CCC1CCCCC1)NCc1ccc2[nH]c3c(c2c1)CCCC3 | – | 98.4
CN(C)C1=C(Nc2cccc(I)c2)C(=O)c2ccccc2C1=O | – | 92
O=C(CSc1ccc(-c2ccccn2)nn1)Nc1nc2ccccc2s1 | – | 89
Cc1ccc(-c2cc(-c3ccccc3Cl)[nH]n2)c(O)c1 | – | 65
O=C(c1ccccc1)N1CCC(n2c(-c3ccoc3)nc3cccnc32)C1 (stereo not given) | – | –
Oc1ccc(Nc2nc(NCc3ccco3)c3ccccc3n2)cc1 | – | 53
COc1cccc(C2Oc3ccc(Cl)cc3C3CC(c4ccco4)=NN32)c1 (stereo not given) | – | –
COc1ccccc1C(CC(=O)N1CCCC1)c1ccc2c(c1)OCO2 (stereo not given) | – | –
O=C(Nc1nccs1)c1ccc(NC(=O)c2ccccc2-c2ccccc2C(=O)O)cc1 | – | 84
CC(=O)Nc1cccc(NC(=O)c2sc3nc(-c4ccccc4)cn3c2C)c1 | – | –
COc1nc(Cl)cc(C)c1C(=O)Nc1c(C)cc(C)cc1C | – | –
CS(=O)(=O)N1CCN(c2ccc([N+](=O)[O-])c(NCc3ccccc3)c2)CC1 | – | –
O=C1C(=Cc2ccc3c(c2)OCO3)Oc2c1ccc1c2CN(Cc2ccccn2)CO1 | – | 100

Screening results (PubChem)
